Experimental data from PubChem BioAssay AID1159580 (chemical genetic matrix, 2015).
Where “and” joins values, the source holds several entries; their conditions need not be identical. Identical values can stand only once. In all, about 5,500 compounds went through this assay and about 2,000 (36%) were called active. Another 18% or so got no clear call; they are omitted. Cut-off read from the data, not from the text of the source: active = normalized growth mostly below about 0.91 (no sharp cut-off); inconclusive = no clear call, values can overlap the other calls; inactive = mostly above about 0.92. The list shows a part of the results.

Test: chemical genetic growth profiling, strain panel (AID 1159580);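 note: tested at 20 µM; growth read once vehicle control cultures reached saturation at 30 °C; 1 = growth at the plate median or of vehicle wells; lower values mean less growth of the strain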
Settings: S. cerevisiae deletion strains, growth OD

Measured: normalized growth

COC(=O)C[C@H]1C(C)(C)C(=O)[C@@H]2CC3=C4CC(=O)O[C@@H](c5ccoc5)[C@]4(C)CCC3[C@@]1(C)C2=O (stereo not given in full)
inactive: locus YAL021C, strain ccr4, hits give low values 0.972 | locus YAL026C, strain drs2, hits give low values 0.983 | locus YAL030W, strain snc1, hits give low values 1 | locus YBL061C, strain skt5, hits give low values 0.997 | locus YBR009C, strain hhf1, hits give low values 0.987 | locus YBR021W, strain FUR4, hits give low values 0.986 | locus YBR023C, strain chs3, hits give low values 1 | locus YBR171W, strain sec66, hits give low values 0.992 | locus YBR229C, strain ROT2, hits give low values 1 | locus YBR231C, strain swc5, hits give low values 1.01 | locus YBR279W, strain paf1, hits give low values 0.993 | locus YCL011C, strain gbp2, hits give low values 1 | locus YCL016C, strain dcc1, hits give low values 0.996 | locus YCL029C, strain bik1, hits give low values 0.998 | locus YCL061C, strain MRC1, hits give low values 0.988 | locus YCL069W, strain vba3, hits give low values 0.987 | locus YCR088W, strain abp1, hits give low values 0.988 | locus YDL005C, strain med2, hits give low values 0.975 | locus YDL035C, strain GPR1, hits give low values 1.01 | locus YDL040C, strain nat1, hits give low values 0.995 | locus YDL074C, strain BRE1, hits give low values 1.02 | locus YDL101C, strain DUN1, hits give low values 1.01 | locus YDL134C, strain PPH21, hits give low values 1.01 | locus YDL185W, strain tfp1, hits give low values 1.02 | locus YDL192W, strain arf1, hits give low values 1.01 | locus YDR001C, strain nth1, hits give low values 0.982 | locus YDR069C, strain doa4, hits give low values 0.982 | locus YDR101C, strain arx1, hits give low values 0.993 | locus YDR137W, strain rgp1, hits give low values 0.867 | locus YDR159W, strain sac3, hits give low values 0.999 | locus YDR162C, strain NBP2, hits give low values 1 | locus YDR195W, strain ref2 0.972 | locus YDR297W, strain sur2, hits give low values 0.996 | locus YDR318W, strain mcm21, hits give low values 1.01 | locus YDR334W, strain swr1, hits give low values 0.986 | locus YDR335W, strain msn5, hits give low values 0.985 | locus YDR388W, hits give low values 1.01 | locus YDR392W, strain spt3, hits give low values 0.989 | locus YDR502C, strain sam2, hits give low values 1 | locus YEL003W, strain gim4, hits give low values 0.996 | locus YEL037C, strain rad23, hits give low values 0.985 | locus YEL061C, strain CIN8 (second series), hits give low values 0.985 | locus YEL061C, strain CIN8, hits give low values 1 | locus YER015W, strain faa2, hits give low values 1 | locus YER016W, strain bim1, hits give low values 0.996 | locus YER110C, hits give low values 1.01 | locus YER111C, strain swi4, hits give low values 0.985 | locus YER155C, strain BEM2 (second series), hits give low values 1 | locus YER155C, strain BEM2, hits give low values 0.997 | locus YER167W, strain BCK2, hits give low values 1 | locus YFR010W, strain ubp6, hits give low values 0.978 | locus YGL078C, strain dbp3, hits give low values 1.02 | locus YGL086W, strain mad1, hits give low values 0.982 | locus YGL167C, strain pmr1, hits give low values 0.995 | locus YGL173C, strain kem1, hits give low values 0.994 | locus YGL227W, strain vid30, hits give low values 1 | locus YGL240W, strain doc1, hits give low values 1.02 | locus YGL248W, strain PDE1, hits give low values 1.01 | locus YGL253W, strain hxk2, hits give low values 0.995 | locus YGR078C, strain PAC10, hits give low values 1.01 | locus YGR135W, strain pre9, hits give low values 1.02 | locus YGR229C, strain SMI1, hits give low values 1.01 | locus YGR252W, strain gcn5, hits give low values 1.03 | locus YHR013C, strain ard1, hits give low values 0.977 | locus YHR027C, strain rpn1, hits give low values 0.974 | locus YHR030C, strain SLT2, hits give low values 1.01 and 0.964 | locus YHR079C, strain IRE1 (second series), hits give low values 1 | locus YHR079C, strain IRE1, hits give low values 0.976 | locus YHR094C, strain hxt1, hits give low values 1.01 | locus YHR129C, strain ARP1, hits give low values 0.999 | locus YHR142W, strain chs7, hits give low values 0.996 | locus YHR200W, strain rpn10, hits give low values 1 | locus YIL066C, strain RNR3, hits give low values 1.01 | locus YIL073C, strain SPO22, hits give low values 1.06 | locus YIL125W, strain kgd1, hits give low values 1.01 | locus YIR030C, strain dcg1, hits give low values 1.01 | locus YJL092W, strain hpr5, hits give low values 0.993 | locus YJL095W, strain BCK1 (second series), hits give low values 0.992 | locus YJL095W, strain BCK1, hits give low values 1.02 and 0.974 | locus YJL115W, strain asf1, hits give low values 0.978 | locus YJL129C, strain trk1, hits give low values 0.971 | locus YJL134W, strain LCB3, hits give low values 1.01 | locus YJL154C, strain vps35, hits give low values 0.983 | locus YJL164C, strain tpk1, hits give low values 1 | locus YJL166W, strain qcr8, hits give low values 1.01 | locus YJL168C, strain set2, hits give low values 1.01 | locus YJL187C, strain SWE1 (second series), hits give low values 1.02 | locus YJL187C, strain SWE1, hits give low values 0.991 | locus YJR066W, strain TOR1, hits give low values 0.918 | locus YKL009W, strain mrt4, hits give low values 0.999 | locus YKL068W, hits give low values 1.01 | locus YKL085W, strain MDH1 (second series), hits give low values 0.995 | locus YKL085W, strain MDH1, hits give low values 0.995 | locus YKL160W, strain elf1, hits give low values 0.996 | locus YKL190W, strain CNB1, hits give low values 1.01 | locus YKR001C, strain vps1, hits give low values 1.02 | locus YKR026C, strain gcn3, hits give low values 0.994 | locus YKR091W, strain srl3, hits give low values 0.992 | locus YLL001W, strain dnm1, hits give low values 0.983 | locus YLL026W, hits give low values 0.991 | locus YLL041C, strain sdh2, hits give low values 0.991 | locus YLR027C, strain aat2, hits give low values 0.998 | locus YLR039C, strain RIC1, hits give low values 0.988 | locus YLR058C, strain SHM2, hits give low values 1 | locus YLR102C, strain apc9, hits give low values 1.01 | locus YLR113W, strain HOG1, hits give low values 1.01 | locus YLR221C, strain rsa3, hits give low values 0.998 | locus YLR258W, strain gsy2, hits give low values 0.988 | locus YLR262C, strain YPT6 (second series), hits give low values 0.912 | locus YLR268W, strain sec22, hits give low values 1 | locus YLR320W, strain mms22, hits give low values 1.01 | locus YLR330W, strain CHS5, hits give low values 1 | locus YLR342W, strain FKS1, hits give low values 0.998 | locus YLR357W, strain rsc2, hits give low values 1.01 | locus YLR370C, strain arc18, hits give low values 0.988 | locus YLR371W, strain rom2, hits give low values 1.01 | locus YLR384C, strain iki3, hits give low values 0.993 | locus YLR418C, strain cdc73, hits give low values 1.03 | locus YML016C, strain PPZ1, hits give low values 0.998 | locus YML032C, strain rad52, hits give low values 0.997 | locus YML120C, strain ndi1, hits give low values 0.995 | locus YML124C, strain tub3, hits give low values 1.01 | locus YMR058W, strain fet3, hits give low values 0.981 | locus YMR078C, strain ctf18, hits give low values 1.02 | locus YMR125W, strain sto1, hits give low values 0.982 | locus YMR129W, hits give low values 0.998 | locus YMR205C, strain PFK2, hits give low values 0.988 | locus YMR223W, strain ubp8, hits give low values 0.999 | locus YMR231W, strain pep5, hits give low values 0.98 | locus YMR307W, strain GAS1, hits give low values 0.96 | locus YNL067W, strain RPL9B, hits give low values 1.02 | locus YNL071W, strain lat1, hits give low values 0.989 | locus YNL183C, strain NPR1, hits give low values 0.963 | locus YNL209W, strain ssb2, hits give low values 0.996 | locus YNL233W, strain BNI4, hits give low values 1.03 | locus YNL248C, strain rpa49, hits give low values 0.982 | locus YNL250W, strain rad50, hits give low values 0.998 | locus YNL271C, strain bni1, hits give low values 1.01 | locus YNL298W, strain CLA4, hits give low values 1.03 | locus YNL307C, strain MCK1, hits give low values 1.01 | locus YNL322C, strain KRE1 (second series), hits give low values 0.996 | locus YNR049C, strain mso1, hits give low values 0.987 | locus YNR052C, strain pop2, hits give low values 1.01 | locus YOL012C, strain htz1 0.887 | locus YOL147C, strain pex11, hits give low values 1.01 | locus YOR001W, strain rrp6, hits give low values 0.985 | locus YOR061W, strain CKA2, hits give low values 1 | locus YOR069W, strain VPS5, hits give low values 1 | locus YOR070C, strain gyp1, hits give low values 0.991 | locus YOR080W, strain dia2, hits give low values 0.995 | locus YOR083W, strain WHI5, hits give low values 0.996 | locus YOR106W, strain vam3, hits give low values 0.991 | locus YOR136W, strain idh2, hits give low values 1.01 | locus YOR144C, strain elg1, hits give low values 1 | locus YOR184W, strain ser1, hits give low values 1 | locus YOR231W, strain MKK1, hits give low values 0.979 | locus YOR265W, strain rbl2, hits give low values 0.987 | locus YOR270C, strain vph1, hits give low values 0.941 | locus YOR290C, strain snf2, hits give low values 1 | locus YOR316C, strain cot1, hits give low values 1.01 | locus YPL051W, strain arl3, hits give low values 0.992 | locus YPL078C, strain atp4, hits give low values 0.987 | locus YPL106C, strain sse1, hits give low values 1.04 | locus YPL240C, strain hsp82, hits give low values 0.998 | locus YPL256C, strain CLN2, hits give low values 0.97 | locus YPR119W, strain clb2, hits give low values 1.01 | locus YPR141C, strain kar3, hits give low values 1.01 | locus YPR163C, strain tif3, hits give low values 1.01 | locus YPR167C, strain met16, hits give low values 1.01 | strain wtn01, hits give low values 0.981
